Shown are actives, neighbours in structure and some others; about 6% of the full set was active somewhere.
D1 agonist: Allosteric Agonists of the Human D1 Dopamine Receptor: qHTS | D(1A) dopamine receptor (Homo sapiens), P21728 | 1% of 360,000 active | activation, % at 2 µM | HEK293 T-REx D1 cells, calcium flux, agonist mode; in the data active means activation above about 30%; further: 0% is about no effect
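Agonism was scored from calcium flux recorded over 180 s (1 read/s) after pintool compound addition, following a 10-cycle baseline. Cells were inducible force-coupled HEK293 TREx D1, plated overnight at 30 C and loaded with no-wash calcium dye.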
D1 antag: Antagonist of Human D 1 Dopamine Receptor: qHTS; 3.2% of 360,000 active; D(1A) dopamine receptor (Homo sapiens), P21728; AID 504652, 2011; HEK293 TREx D1 cells, calcium flux, dopamine EC80; stronger effect = lower value; activity change, negative = inhibition, % at 10 µM; in the data active means activity change below about -30%; further: on the % scale 0 is the no-effect control and ±100 the full control effect
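Kinetic fluorescence of a calcium dye serves as the read-out. D1-expressing Hek293 Trex cells, induced overnight at 30 C, are exposed to compound for 180 s before an EC80 dopamine addition, then read 180 s further.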
D1 potentiator: Potentiators of Human D1 Dopamine Receptor: qHTS; AID 504651, 2011; HEK293 TREx D1 cells, calcium flux, dopamine EC20 potentiation; 0.036% of 360,000 active; D(1A) dopamine receptor (Homo sapiens), P21728; potentiation, % at 10 µM; in the data active means potentiation above about 30%; further: 0% is about no effect
D3 ag: qHTS of D3 Dopamine Receptor Agonist: qHTS; D(3) dopamine receptor (Homo sapiens), P35462; D3R DiscoveRx beta-arrestin cells, luminescence, 90 min; max activation, %; 0.58% of 410,000 active; in the data active means max activation above about 30%; further: 0% is about no effect
Target sequence (P35462 whole entry, looked up): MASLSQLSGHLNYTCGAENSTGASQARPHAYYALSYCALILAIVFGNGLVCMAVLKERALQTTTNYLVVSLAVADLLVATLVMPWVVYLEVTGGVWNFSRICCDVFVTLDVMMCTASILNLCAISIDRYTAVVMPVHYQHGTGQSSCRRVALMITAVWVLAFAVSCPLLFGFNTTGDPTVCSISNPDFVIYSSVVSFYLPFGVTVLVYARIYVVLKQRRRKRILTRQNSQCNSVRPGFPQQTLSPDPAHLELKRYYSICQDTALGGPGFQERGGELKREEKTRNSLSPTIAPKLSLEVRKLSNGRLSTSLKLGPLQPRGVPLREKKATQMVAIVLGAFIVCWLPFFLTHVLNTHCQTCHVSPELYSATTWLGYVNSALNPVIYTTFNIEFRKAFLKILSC
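Cells at 1500/well, incubated overnight, then treated with pinned compounds (dopamine as control) for 90 min at 37 degrees C. DiscoveRx reagent added for 30 - 60 minutes at room temperature; luminescence read.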
DRD3 antagonist: qHTS of D3 Dopamine Receptor Antagonist: qHTS; D(3) dopamine receptor (Homo sapiens), P35462; D3R cells, DiscoveRx beta-arrestin luminescence, antagonist mode; stronger effect = lower value; max response, negative = inhibition, %; 2.5% of 360,000 active; AID 652054, 2013; in the data active means max response below about -50%; inconclusive means no clear call, values can overlap the other calls; further: on the % scale 0 is the no-effect control and ±100 the full control effect
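Cells expressing the human receptor were seeded at 1500 cells/well, incubated overnight at 37 degrees C in 5% CO2, then exposed to library compounds with dopamine controls for 90 minutes at 37 degrees C before luminescent detection.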
* = called active by the depositor; u = inconclusive; x = not tested or not shown; ! = a repeat was not active.

SMILES	D1 agonist	D1 antag	D1 potentiator	D3 ag	DRD3 antagonist
Cc1ccc(CNS(=O)(=O)c2c(C(=O)N3CCC(C)CC3)c(C)n(C)c2C)cc1	0	5	0	1	x
Cc1ccc(CNC(=O)C2CCC(=O)N(C3CC3)C2)cc1 (configuration not stated)	2	17	-5	-1	0
CNC(=O)COC(=O)c1[nH]c(C)c(C(C)=O)c1C	3	7	-2	-3	-79*
CC(=O)c1ccc(S(=O)(=O)N2CCN(C(=O)CSc3ccc(C)c(C)c3)CC2)cc1	10	-34*	-8	-13	1
COCCn1c(CNC(=O)c2ccc(C)cc2)nc2cccnc21	0	26	-7	5	x
COc1ccccc1NCc1nnc2n1CCCCC2	3	-7	3	-7	x
CCN1CCN(Cc2ccc(NC(=O)c3cc(NC(=O)c4cc(C)on4)cc(OC)c3)cc2C(F)(F)F)CC1	6	-21	-6	-2	u
COc1ccc(Nc2cc(C(=O)NCCCN(C)Cc3ccccc3)c3ccccc3n2)c(OC)c1	19	-27	-6	-18	x
COC(=O)c1sccc1NC(=O)NC1CCCCC1	1	20	-2	7	-51*
Cc1ccc(S(=O)(=O)NN2CCCCCC2)cc1	x	x	x	2	6
Cc1ccccc1Cn1nc(C)c(NC(=O)c2cc3n(n2)C(C(F)F)CC(C(F)F)N3)c1C (configuration not stated)	-1	-51*	-2	-2	10
O=C(O)c1cn(-c2ccccc2)nc1-c1ccc(Cl)cc1	x	x	x	9	-54*
Cc1ccc(NC(=O)c2ccc(C)c(S(=O)(=O)N3CCCCCC3)c2)cc1	8	2	-5	3	x
COC(=O)c1ccc(OCCCCN2CC(C)OC(C)C2)cc1 (configuration not stated)	0	10	4	-15	-75*
OC(COCc1ccccc1)CN1CCN(c2ccccc2)CC1 (configuration not stated)	1	1	-2	11	u
COc1ccc(-c2cc(C(=O)Nc3c(C)nn(Cc4ccccc4Cl)c3C)no2)cc1OC	10	-40*	-15	2	-12
Cc1c(C(=O)NC2CCN(Cc3ccccc3)C2)oc2c(Cl)cccc12 (configuration not stated)	3	-1	-4	-20	-100*
COc1cccc(CN(C)CC2CCCN(CCc3ccccc3C)C2)c1 (configuration not stated)	4	-63*	-3	-11	-15
Cc1ccsc1/C=N/NC(=O)CNC(=O)c1ccccc1	0	-47*	-2	3	-1
Cc1cc(C)cc(NC(=S)N(CCN(C)C)Cc2cccs2)c1	3	8	-3	-15	6
CC(C)(C)NCC(O)Cn1cc(C=O)c2ccccc21 (configuration not stated)	2	13	5	1	-24
O=C(CCNC(=O)Cn1ccc2ccccc2c1=O)NCCCN1CCN(c2ccc(F)cc2)CC1	1	-51*	-19	-16	u
COc1cccc(CCNC(=O)C2CCC(=O)N(Cc3cccc(OC)c3)C2)c1 (configuration not stated)	2	-52*	12	0	37
CCOc1ccc(NC(=S)N2CCCN(Cc3cccc(Cl)c3)C2)cc1	0	-11	-5	-13	-74*
COc1cc(C(=O)OCCN2CCOCC2)cc(OC)c1OC	1	-2	1	2	-7
SMILES	D1 agonist	D1 antag	D1 potentiator	D3 ag	DRD3 antagonist
CCOc1cc(/C=C2/SC(=S)N(CC3CCCO3)C2=O)ccc1O (configuration not stated)	68*	2	7	-2	-64*
COC(=O)c1ccc(CN2C(=O)c3ccccc3C2=O)cc1	1	4	2	3	13
CCc1cccc(NC(=O)Nc2cccs2)c1	10	-19	-9	1	0
CC(NC(=O)c1cc2cc(F)ccc2[nH]1)c1ccccc1 (configuration not stated)	17	-55*	-16	-15	-11
S=c1[nH]nc(-c2cccnc2)n1C1CCCCC1	1	-1	5	-5	-6
NNc1nccc(Nc2ccccc2C(=O)O)n1	1	-5	-5	-3	-11

Compound activity deposited in PubChem by National Center for Advancing Translational Sciences (NCATS).
